The text below walks through data of PubChem BioAssay (NCI).

This is part of a sample that, as a whole, favours compounds with a hit. Of some 83,000 tested, about 20% had one in any assay.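 96-well plates, one dose, 48 hours. Percent growth reported; active if below 10.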 A number with no mark means an inactive call. Calls of active or inactive are those of the source.

Common to all, as to experiment: NCI-60 one-dose screen, 48 h (100 = growth as untreated, 0 = no growth, -100 = all killed)
What all share (settings): 10 µM unless noted

For assay [1], the system named is RPMI-8226 leukemia.
Assay [2] deals with OVCAR-8 ovarian.
In assay [3] the test system is OVCAR-5 ovarian.
Assay [4] concerns OVCAR-4 ovarian.
Assay [5] deals with SK-OV-3 ovarian.
In assay [6] the test system is IGROV1 ovarian.
Assay [7] deals with OVCAR-3 ovarian.
Assay [8] deals with HS 578T breast.
Assay [9] deals with NCI/ADR-RES ovarian.
Assay [10] has as its system T-47D breast.
The subject of assay [11] is MDA-MB-435 melanoma.
Assay [12] deals with SW-620 colon.
Assay [13] has as its system MCF7 breast.
The subject of assay [14] is HCT-116 colon.
For assay [15], the system named is HCC-2998 colon.
Assay [16] has as its system KM12 colon.
Assay [17] has as its system BT-549 breast.

Regarding `CCOC(=O)C(C(C)=O)c1nc2sc3cc(Cl)ccc3n2c(=N)c1C#N` (stereo unspecified), the growth in [1] is 97.9%; in assay [2] it was 80.9%; in assay [3], 114%; in [4] it was 77.9%; in assay [5] it was 84.6%; in assay [6] it was 84.3%. Moreover, the growth was 107% in assay [7]; 28.8% in assay [8]; 87.2% in assay [9]; 77.9% in assay [10]; 104% in assay [11]; 98.4% in assay [12]. The growth is 58.8% in assay [13], 103% in [14], 131% in [15] and 44.1% in assay [16].
On to `O=C(CSc1nc2c(n1Nc1ccccc1)-c1ccccc1SC2)Nc1nc(-c2ccc(Cl)cc2)cs1`, for which the growth was 86.1% in assay [1]; 57.3% in assay [2]; 93.6% in [3]; 8.37% (active) in assay [4]; 82.9% in assay [5]; 86% in [6]. Further, the growth is 65.7% in assay [7]; 23.4% in [8]; 66.8% in assay [10]; 93.9% in assay [17]; 61% in assay [11]; 28.2% in [12]. The growth in assay [13] was 68.9%; in assay [14], 36.9%; in [15], 102%; in assay [16] it was 48.5%.
Consider `C=CC1=C(C(=O)O)N2C(=O)[C@@H](NC(=O)/C(=N\O)c3csc(N)n3)[C@H]2SC1` (stereo in doubt), for which the growth in assay [1] was 113%; in assay [2], 102%; in [3], 95.7%; in assay [4] it was 108%; in assay [5], 107%; in [6], 120%. The growth in [7] is 108%; in [8], 103%; in [10], 114%; in assay [17] it was 118%; in assay [11], 109%; in assay [12], 106%. The growth in [14] was 105%; in assay [15], 105%; in assay [16], 112%.
On to `Fc1ccc(-c2nnc(/C=C/c3cn(-c4ccccc4)nc3-c3ccccc3)o2)cc1`, for which the growth is 104% in assay [1]; 98.2% in assay [2]; 82.2% in assay [3]; 114% in assay [4]; 85.5% in [5]; 97.7% in assay [6]. The growth was 119% in assay [7]; 96.9% in assay [8]; 72.6% in assay [10]; 86.6% in assay [17]; 100% in [11]; 86.6% in [12]. The growth in [13] is 94%; in assay [14], 57%; in assay [15], 95%; in assay [16] it was 102%.
For `CCOC(=O)C1C(=O)OC2CCCCC21` (stereo unspecified), the growth in assay [1] is 99.9%; in assay [2] it was 99.5%; in assay [3], 117%; in assay [4] it was 102%; in [5], 109%; in [6] it was 103%. The growth is 126% in assay [7]; 105% in assay [8]; 116% in [9]; 97.5% in [17]; 114% in [11]; 110% in assay [12]. In addition, the growth is 95.4% in assay [13], 101% in assay [14], 106% in assay [15] and 109% in [16].
Turning to `NS(=O)(=O)c1ccc(NC2=C(Cl)C(=O)c3ccccc3C2=O)cc1`, the growth was 61.2% in assay [1]; 88.6% in assay [2]; 102% in assay [3]; 94.4% in [4]; 90.2% in assay [5]; 75.3% in [6]. The growth was 98% in [7]; 142% in assay [8]; 93.6% in [9]; -48.3% (active) in [10]; 124% in [11]; 95% in [12]. In addition, the growth was 72.8% in [13], 65% in assay [14] and 123% in assay [16].
With `CNc1ccc(CSc2ccc(Cl)cc2)cc1`, the growth in [1] was 35.8%; in assay [2], 103%; in assay [3], 90.2%; in assay [4] it was 85.6%; in assay [5] it was 107%; in assay [6], 81.9%. Besides, the growth in assay [7] is 109%; in assay [8], 123%; in [9], 97%; in [10], 80.3%; in assay [11], 87.3%; in assay [12], 109%. In addition, the growth in assay [13] was 96.2%; in assay [14], 91.3%; in assay [15] it was 118%; in assay [16] it was 111%.
`CC(=O)c1ccc2c3c(n(C)c2c1)CCCC3`: the growth in [1] was 90.2%; in [2], 106%; in assay [3] it was 91.7%; in assay [4], 106%; in assay [5], 110%; in assay [6], 104%. Besides, the growth was 111% in assay [7]; 141% in [8]; 109% in [10]; 96.5% in assay [17]; 97.8% in [11]; 110% in assay [12]. Moreover, the growth is 95.9% in assay [13], 99.1% in assay [14], 93.7% in assay [15] and 112% in assay [16].
As for `COc1cc(OC)c2cc(C(=O)O)c(=O)oc2c1`, the growth was 43% in assay [1]; 94.4% in assay [2]; 106% in assay [3]; 130% in assay [4]; 99.9% in [5]; 55.2% in assay [6]. The growth in assay [7] is 102%; in [8], 134%; in [9], 112%; in assay [10] it was 99.4%; in assay [11], 76.8%; in assay [12], 103%. The results for the growth in [13], in assay [14] and in assay [16] were 94.2%, 103% and 114%, respectively.
As for `CCCc1nn(C)c2c(=O)[nH]c(-c3cc(S(=O)(=O)N4CCN(C)CC4)ccc3OCC)nc12`, the growth in assay [1] was 101%; in [2], 109%; in assay [3] it was 95.6%; in assay [4] it was 111%; in [5], 100%; in assay [6] it was 112%. Moreover, the growth was 111% in assay [7]; 104% in [8]; 90.2% in assay [9]; 98.4% in assay [10]; 100% in assay [11]; 115% in [12]. The growth is 98.8% in [14], 108% in [15] and 103% in assay [16].
On to `Cc1nc(N)[nH]c(=O)c1C`, for which the growth is 83.7% in [1]; 105% in [2]; 98.3% in [3]; 111% in assay [4]; 99.4% in assay [5]; 9.58% (active) in assay [6]. In addition, the growth in [7] is 121%; in assay [8], 183%; in assay [9] it was 91%; in [10] it was 83%; in [11] it was 106%; in [12], 125%. Also, the growth in assay [13] is 95%; in [14] it was 101%; in assay [15], 81.1%; in assay [16], 122%.
Take `Clc1ccc([C@@H]2C[C@@H]3Cc4cc(Br)c5ccccc5c4N2O3)c(Cl)c1`: the growth in assay [1] was 89.3%; in assay [2], 98.3%; in assay [3], 101%; in assay [4], 84.7%; in assay [5] it was 79.5%; in assay [6], 79.4%. In addition, the growth is 41.6% in assay [7]; 92.3% in assay [8]; 96.9% in [10]; 97.7% in assay [17]; 4.61% (active) in assay [11]; 55.4% in assay [12]. Besides, the growth in assay [13] is 34%; in [14], 76.6%; in assay [15], 87%; in assay [16], 66.7%.
On to `O=C(OC[C@H]1O[C@H](OC(=O)c2cc(O)c(O)c(OC(=O)c3cc(O)c(O)c(O)c3)c2)[C@H](OC(=O)c2cc(O)c(O)c(OC(=O)c3cc(O)c(O)c(O)c3)c2)[C@@H](OC(=O)c2cc(O)c(O)c(OC(=O)c3cc(O)c(O)c(O)c3)c2)[C@@H]1OC(=O)c1cc(O)c(O)c(OC(=O)c2cc(O)c(O)c(O)c2)c1)c1cc(O)c(O)c(OC(=O)c2cc(O)c(O)c(O)c2)c1`, for which the growth in assay [1] was 34.9%; in [2], 30.2%; in assay [3], 48.3%; in assay [4], 37.8%; in assay [5] it was 49.8%; in assay [6], 29.8%. The growth in assay [7] is 13.8%; in assay [8], 66.1%; in assay [9] it was 9.15% (active); in assay [10], 33.2%; in assay [11] it was 8.23% (active); in assay [12] it was 47.5%. Further, the growth in assay [14] is 11.5%; in [15] it was 1.77% (active); in assay [16], 21.8%.
Turning to `NC(=O)c1ncn([C@@H]2O[C@H](CO)[C@@H](O)[C@H]2O)n1`, the growth is 87.2% in [1]; 72.7% in assay [2]; 102% in assay [3]; 92.2% in assay [4]; 96.8% in [5]; 98.9% in assay [6]. Moreover, the growth was 103% in assay [7]; 113% in assay [8]; 89% in assay [10]; 105% in [17]; 101% in assay [11]; 71.5% in assay [12]. Besides, the values for the growth in assay [14], in [15] and in assay [16] were 89.6%, 87.6% and 100%, respectively.
In the case of `COc1ccc2c(c1)C(=O)c1c-2c(OCCN(C)C)nc2cc(OC)ccc12`, the growth in [1] was -25.4% (active); in [2], 4.01% (active); in assay [3], 44.9%; in [4] it was 4.71% (active); in [5], 23.9%; in assay [6], 6.3% (active). For the same compound, the growth in [7] was 32.5%; in assay [8], 35.6%; in [10], 47.1%; in [17], 56.6%; in [11], 18.5%; in assay [12] it was -45.8% (active). Also, the growth was -50% (active) in assay [13], -76% (active) in assay [14], -88.8% (active) in [15] and -37.4% (active) in assay [16].
Take `NC(=O)c1ccccc1NC(=O)c1ccccc1Cl`: the growth in assay [1] was 85%; in [2], 99.4%; in assay [3], 108%; in [4], 98.3%; in [5], 107%; in assay [6] it was 96%. For the same compound, the growth in assay [7] is 109%; in [8], 108%; in assay [9] it was 115%; in [10], 96.4%; in assay [11], 105%; in assay [12] it was 108%. For the same compound, the growth in [13] is 115%; in assay [14], 103%; in [15] it was 116%; in assay [16], 105%.
Turning to `CC[C@H](C)C(=O)O[C@H]1C[C@@H](C)C=C2C=C[C@H](C)[C@H](CC[C@@H]3C[C@@H](O)CC(=O)O3)[C@H]21`, the growth in assay [1] is 71.8%; in [2] it was 61.9%; in assay [3] it was 87.2%; in assay [4], 111%; in assay [5] it was 83.7%; in assay [6], 55.9%. In addition, the growth is 102% in assay [7]; 94% in assay [8]; 32.1% in [9]; 96.7% in assay [10]; 87.8% in assay [11]; 99.2% in assay [12]. In addition, the growth in assay [14] was 51.7%; in [15] it was 97.5%; in assay [16] it was 109%.
On to `O=C(/C(=N/O)S(=O)(=O)c1ccccc1)c1cccs1`, for which the growth in [1] is 101%; in [2] it was 104%; in [3], 118%; in assay [4], 113%; in assay [5], 94%; in assay [6] it was 109%. In addition, the growth was 109% in assay [7]; 118% in [8]; 97.3% in assay [9]; 93.2% in assay [10]; 105% in [11]; 117% in [12]. Besides, the growth in [13] is 98%; in assay [14], 96.4%; in [15], 93.2%; in [16] it was 107%.
With `CCCCCCOc1ccc(/C=N/NC(N)=S)cc1`, the growth in [1] was 7.2% (active); in assay [2] it was 70.6%; in [3], 84.5%; in assay [4] it was 26.5%; in assay [5] it was 90.6%; in assay [6], 13.9%. The growth was 28.5% in assay [7]; 61.8% in assay [8]; 24% in assay [10]; -5% (active) in assay [17]; 23.3% in [12]; 56.6% in assay [13]. The growth in [14] is 33.6%; in assay [15], 72.1%; in assay [16], 48.9%.
